Drawing on PubChem BioAssay (NCATS), this text covers max response and Potency for 38 compounds.

Values joined by “and” are separate entries in the source; they are usually repeats but may differ in a detail not shown here. Equal values may be shown once. Inconclusive results are not listed. Some compounds were tested as several samples or in several runs, with calls that do not always agree. Values without a mark were called inactive. Active and inactive are the calls of the source. Calls follow the shape of the dose curve; as a rule, active = well fitted curve in the direction sought with a large enough effect; inconclusive = small, poorly fitted or top-dose-only effect, or another doubt; inactive = no such curve, though single readings can be large or run the other way.
% is scaled to controls: 0 for no effect and ±100 for the full control effect; potency is read from the fitted curve at half-maximal effect.

A short description of this assay: qHTS Assay for Identifying Gametocytocidal Compounds (AID 743244).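 As to max response: actives lower the fluorescent signal which means gametocytes are killed.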 The settings on record: P. falciparum 3D7 stage III-V gametocytes, alamarBlue, 72 h; max response: active compounds read low. The text has this:
Malaria cases and deaths have dropped 50% in 29 countries since 2000 due to the combined effects of long-lasting insecticidal bednets, indoor residual spraying, and artemisinin-based combination therapies (ACTs). This success has raised hopes for malaria eradication and consequently stimulated interest in developing new reagents that block gametocyte transmission such as novel and safe gametocytocidal drugs. However, previous drug development efforts have focused primarily on the asexual parasites that cause symptoms, but not malaria transmission. Consequently, patients can remain infectious for weeks after the clearance of asexual parasites and clinical symptoms. To be transmitted from person to person via a mosquito, the parasites must switch from asexual to sexual development and produce male and female gametocytes. Malaria gametocytes consist of five stages (I, II, III, IV and V). The late stage gametocytes (III, IV and V) are difficult to be cultured in vitro and the long lifespan of mature gametocytes allows them being transmitted from host to mosquitoes unless they are completely eliminated by gametocytocidal agents. To identify gametocytocidal compounds which are capable of killing late stage P. falciparum gametocytes, a high throughput gametocyte viability assay was employed. This assay uses oxidoreduction indicator, alamarBlue, as a general measure of metabolic activity of gametocytes. Within live cells, the nonfluorescent resazurin is reduced to resorufin, a bright red fluorescence dye. Fluorescence decreases upon treatment of gametocytocidal compounds. P. falciparum gametocyte (3D7 strain) was used in this study.
The 1536-well gametocycidal viability assay was based on the previous method of Tanaka et al. Stage III-V gametocytes were tested against three compound libraries, including 4265 compounds from NCGC pharmaceutical collection, 400 from Malaria Box library, and 550 from an internal collection of kinase inhibitors. Briefly, 2.5 ul/well incomplete medium was dispensed into each well of 1,536-well plates using the Multidrop Combi followed by 23 nl compound transferring using the NX-TR Pintool (WAKO Scientific Solutions, San Diego, CA). Then, 2.5 ul/well of gametocytes was dispensed with a seeding density of 20,000 cells/well using the Multidrop Combi. The assay plates were incubated for 72 h at 37C with 5% CO2. After addition of 5 ul/well of 2X AlamarBlue dye (Life Technologies, cat. no. DAL1100), the plates were incubated for 24 h at 37C with 5% CO2 and then were read in a fluorescence detection mode (Ex = 525 nm, Em = 598 nm) on a ViewLux plate reader (PerkinElmer).
For orientation: qHTS replaces the single test concentration by a dilution series.
Take `C#C[C@]1(O)CC[C@H]2[C@@H]3CCC4=CC(=O)CC[C@@H]4[C@H]3CC[C@@]21C`: the max response is 8.68%.

With `NC(=O)CC[C@@H]1NC(=O)[C@H](Cc2ccccc2)NC(=O)[C@H](Cc2ccc(O)cc2)NC(=O)CCSSC[C@@H](C(=O)N2CCC[C@H]2C(=O)N[C@@H](CCCN=C(N)N)C(=O)NCC(N)=O)NC(=O)[C@H](CC(N)=O)NC1=O`, the max response was 1.03% and -0.48%.

For `CCCCN1CCCC1C(=O)Nc1c(C)cc(C)cc1C` (stereo not given), the max response is -5.69%.

For the compound `O=C(COc1ccc(Cl)cc1)N1CCN(Cc2ccc3c(c2)OCO3)CC1`, the max response is -7.26%.

Consider `C/C=C/c1ccc(OC)cc1`, for which the max response is 16%.

As for `CC(C)(Oc1ccc(Cl)cc1)C(=O)O`, the max response is 6.9%.

On to `CCOC(=O)OC(C)OC1=C(C(=O)Nc2ccccn2)N(C)S(=O)(=O)c2ccccc21` (stereo not given), for which the max response was -4.24%.

As for `CCCCC(CC)CN=C(N)NC(N)=NCCCCCCN=C(N)NC(N)=NCC(CC)CCCC` (stereo not given), the Potency was 6.31 µM (active).

As to `Cc1ccc(C(=O)C(C)CN2CCCCC2)cc1` (stereo not given), the Potency was 22.4 µM (active) and the max response is -1.77%.

Consider `COc1ccc(OC)c(C(O)CNC(=O)CN)c1` (stereo not given), for which the max response was -3.82%.

For the compound `CC(O)(P(=O)(O)O)P(=O)(O)O`, the max response is -10.1%.

As to `Nc1ccc(/C=C/c2ccc(N)cc2S(=O)(=O)O)c(S(=O)(=O)O)c1`, the max response is 1.42%.

For the compound `CC(=O)OCC(=O)[C@@]1(O)CC[C@H]2[C@@H]3CCC4=CC(=O)C=C[C@]4(C)[C@H]3[C@@H](O)C[C@@]21C`, the max response was -0.763%.

With `Oc1c(I)cc(I)c2cccnc12`, the Potency was 8.91 µM (active).

Regarding `CC1(C)O[C@@H]2C[C@H]3[C@@H]4C[C@H](F)C5=CC(=O)CC[C@]5(C)[C@H]4[C@@H](O)C[C@]3(C)[C@]2(C(=O)CO)O1`, the max response was 1.24%.

Take `CC(=O)OCC(=O)[C@@]1(OC(C)=O)[C@@H](C)C[C@H]2[C@@H]3C[C@H](F)C4=CC(=O)C=C[C@]4(C)[C@@]3(F)[C@@H](O)C[C@@]21C`: the max response was 29%.

Regarding `CN1C(CCl)Nc2cc(Cl)c(S(N)(=O)=O)cc2S1(=O)=O` (stereo not given), the max response was 12.5%.

As to `CCOC(=O)c1cccc(N)c1`, the max response is -5.91%.

Turning to `Oc1ccc(Cl)cc1Sc1cc(Cl)ccc1O`, the max response was 6.07%.

Consider `CCCCC(=O)O[C@]1(C(=O)CO)CC[C@H]2[C@@H]3CCC4=CC(=O)CC[C@]4(C)[C@H]3[C@@H](O)C[C@@]21C`, for which the max response was 5.31%.

Consider `CC(C)(C)CC(C)(C)c1ccc(OCCOCC[N+](C)(C)Cc2ccccc2)cc1`, for which the Potency is 8.91 µM (active).

Regarding `CN1CCN(C(c2ccccc2)c2ccccc2)CC1`, the max response is -1.32%.

In the case of `COc1cccc2c1C(=O)c1c(O)c3c(c(O)c1C2=O)C[C@@](O)(C(=O)CO)C[C@@H]3O[C@H]1C[C@H](N)[C@H](O)[C@H](C)O1`, the max response is -8.37%; the Potency is 526 nM (active) and 2.82 µM (active).

Regarding `NC(=NCCCCCCN=C(N)/N=C(\N)Nc1ccc(Cl)cc1)/N=C(\N)Nc1ccc(Cl)cc1`, the Potency was 7.08 µM (active).

As for `Cc1c(N(C)CS(=O)(=O)O)c(=O)n(-c2ccccc2)n1C`, the max response is 18.3%.

On to `CNCCC(Oc1ccccc1C)c1ccccc1` (stereo not given), for which the max response is 9.68%.

As for `CC(C)COC(=O)OCN1C(=O)CN(CCN2CC(=O)N(COC(=O)OCC(C)C)C(=O)C2)CC1=O`, the max response was 5.95% and 28.2%.

With `O=S1(=O)c2cccc3cccc(c23)N1CCCN1CCN(c2ccc(F)cc2)CC1`, the max response is 13.8%.

Take `CCN1CCC[C@H]1CNC(=O)c1c(OC)ccc(Br)c1OC`: the max response is -8.08%.

With `CCC(=O)c1c(O)cc(O)cc1O`, the max response is 19%.

In the case of `COC(=O)[C@@H]1CC2=CC(=O)CC[C@]2(C)[C@@]23O[C@@H]2C[C@@]2(C)[C@@H](CC[C@@]24CCC(=O)O4)[C@H]13`, the max response is 1.84%.

As for `CC(=O)OCC(=O)[C@@]12N=C(C)O[C@@H]1C[C@H]1[C@@H]3CCC4=CC(=O)C=C[C@]4(C)[C@H]3[C@@H](O)C[C@@]12C`, the max response was -5.59%.

Turning to `COc1cccc(OC)c1C(=O)N[C@@H]1C(=O)N2[C@@H]1SC(C)(C)[C@@H]2C(=O)O`, the max response is -0.927%.

For `NC(=O)c1cc[n+](CC2=C(C(=O)[O-])N3C(=O)[C@@H](NC(=O)Cc4cccs4)[C@H]3SC2)cc1`, the max response was 1.11%.

In the case of `Cc1cc(O)c(C(C)C)cc1Cl`, the max response is -3.92%.

Turning to `CC1(C)CCC(NC(=O)[C@@H](N)CCC(=O)O)CC1`, the max response is -7.5% and 17.9%.

Regarding `CCCN1CCCC[C@H]1C(=O)Nc1c(C)cccc1C`, the max response is -10.7%.

In the case of `O=C1OCCN1/N=C/c1ccc([N+](=O)[O-])o1`, the max response was 2.02%.
